RE007 growth inh: qHTS Assay for Inhibitors of the HIV-1 protein Vpr; Potency, µM (titrated, usually from 92.2 µM), usual class: inhibitors; S. pombe RE007 Vpr strain, BacTiter-Glo ATP luminescence, 24 h; hit rate 0.21% among 360,000; active = well fitted falling curve with a large enough effect; inconclusive = small, poorly fitted or top-dose-only effect; inactive = no such curve, though single readings can be large or run the other way; note: nearly all actives have a fitted effect of over 50% in size
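Fission yeast strain RE007, carrying one chromosomally integrated HIV-1 vpr copy, was seeded at OD 0.01 in PMG+AL medium with 23 nL pinned compound. After 24 h at 30 °C and 99% humidity, viability was read by BacTiter-Glo luminescence.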
Sm TGR block: qHTS Assay for the Inhibitors of Schistosoma Mansoni Peroxiredoxins; Schistosoma mansoni thioredoxin glutathione reductase (TGR), Q962Y6; purified TGR, DTNB reduction, TNB absorbance 405 nm; Potency, µM (highest dose often 114 µM), most hits filed as inhibitors; hit rate 3% among 360,000; note: nearly all actives have a fitted effect of over 60% in size
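TGR 20 nM + NADPH 100 uM (dispensed conc.), cpd preinc 15 min RT; start with NADPH (500 uM addition) then DTNB (15 mM addition). Kinetic TNB absorbance, 405 nm filter. Four-parameter Hill fit across titration.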
SARS PLpro yeast-1: qHTS of Yeast-based Assay for SARS-CoV PLP. S. cerevisiae expressing SARS-CoV PLpro, growth rescue. Potency, µM (series often up to 32.9 µM), most hits filed as activators. hit rate 0.19% among 330,000. AID 485353, 2010; calls by dose curve; note: nearly all actives have a fitted effect of over 55% in size
AmpC inh detg: qHTS Inhibitors of AmpC Beta-Lactamase (assay with detergent); P00811; AmpC hydrolysis of nitrocefin, absorbance 480 nm, 0.01% Triton; Potency, µM (highest dose often 114 µM), hits mostly inhibitors; hit rate 0.041% among 370,000; note: nearly all actives have a fitted effect of over 25% in size
Target sequence (P00811 whole entry, looked up): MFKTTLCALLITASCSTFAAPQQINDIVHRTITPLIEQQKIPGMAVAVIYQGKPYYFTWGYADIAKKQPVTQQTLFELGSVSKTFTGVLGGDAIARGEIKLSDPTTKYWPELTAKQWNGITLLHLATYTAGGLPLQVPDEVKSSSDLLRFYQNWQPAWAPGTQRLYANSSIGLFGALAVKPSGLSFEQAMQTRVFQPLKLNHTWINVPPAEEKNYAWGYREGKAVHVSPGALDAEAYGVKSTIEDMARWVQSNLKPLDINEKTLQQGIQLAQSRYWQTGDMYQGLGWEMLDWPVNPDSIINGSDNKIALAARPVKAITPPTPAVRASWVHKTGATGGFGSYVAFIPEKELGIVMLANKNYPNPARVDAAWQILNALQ
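AmpC (5.3 nM in the dispensed reagent) in 20 mM phosphate pH 7.0 with 0.01% (detergent screen) or 0.0001% Triton X-100 was preincubated with compounds for 15 min at room temperature. Nitrocefin was then added from an 800 uM solution, and hydrolysis was followed at 480 nm.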
Tb PYK inh: qHTS of Trypanosoma Brucei Inhibitors; TbPYK enzyme, Kinase-Glo Plus ATP luminescence, 45 min; Potency, µM (highest dose often 76.8 µM), usual class: inhibitors; pyruvate kinase (Trypanosoma brucei), Q57TT1; hit rate 0.12% among 410,000; note: nearly all actives have a fitted effect of over 50% in size
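Quantitative HTS: titrated library compounds versus trypanosomal pyruvate kinase in TEA buffer (pH 7.2) containing KCl, MgCl2, BSA and Tween-20. Reactions were initiated with ADP, 130 uM final. Kinase-Glo Plus luminescence was read after 45 min at RT.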
AmpC no deterg: qHTS Inhibitors of AmpC Beta-Lactamase (assay without detergent); AmpC nitrocefin hydrolysis, absorbance 480 nm, 0.0001% Triton; Potency, µM (highest dose often 57.1 µM), most hits filed as inhibitors; hit rate 0.52% among 330,000; AID 485341, 2010; note: nearly all actives have a fitted effect of over 20% in size
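20 mM phosphate pH 7.0 + 0.01% (detergent screen) or 0.0001% Triton X-100; 5.3 nM AmpC reagent; cpd preinc 15 min RT; nitrocefin (800 uM stock) to start; A480 q20 s × 4 min; Activity was normalised to no-enzyme and no-compound control wells.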
SARS PLpro yeast-2: qHTS of Yeast-based Assay for SARS-CoV PLP: Hit Validation; shares compounds with SARS PLpro yeast-1; yeast expressing SARS-CoV PLpro, growth phenotype rescue; calls only; hit rate 19% among 1,000; call rule not given here
Numbers stand for hits; i = inactive; ? = inconclusive; nt = no result given; + = active, no number; ! = a repeat was not active; [ ] = remark or other dose. Sampled rows, rich in hits. Any-hit rate of the full collection: about 3.3%. Unless noted, calls come from the whole dose curve; as a rule, active = well fitted curve in the direction sought with a large enough effect; inconclusive = small, poorly fitted or top-dose-only effect, or another doubt; inactive = no such curve, though single readings can be large; an effect the other way counts as inactive or inconclusive.

SMILES	RE007 growth inh	Sm TGR block	SARS PLpro yeast-1	AmpC inh detg	Tb PYK inh	AmpC no deterg	SARS PLpro yeast-2
COc1cc2c(cc1O)CCN[C@@]21CS[C@H]2c3c(OC(C)=O)c(C)c4c(c3C(COC1=O)N1C2C2c3c(cc(C)c(OC)c3O)CC([C@@H]1O)N2C)OCO4 (stereo partly drawn)	nt	nt	nt	nt	i	nt	nt
C=CCNC(=O)NC(=O)COC(=O)/C(C#N)=C/c1ccc(OC)cc1	i	i	i	i	i	i	nt
CCSc1nnc(NC(=O)c2cc(=O)c3cc(C)ccc3o2)s1	nt	i	nt	i	i	nt	nt
COc1ccc(OC)c(S(=O)(=O)Nc2ccc(F)cc2)c1	i	i	i	i	i	i	nt
O=C(NC1=NCCS1)C1CCN(S(=O)(=O)c2cc([N+](=O)[O-])ccc2Cl)CC1	i	nt	i	nt	i	i	nt
COc1ccc(CNS(=O)(=O)c2ccc(-c3cc(C(F)(F)F)on3)s2)cc1OC	nt	i	nt	i	i	nt	nt
CCOC(=O)c1cccc(NC(=O)CCc2c(C)nc3c4cccnc4nn3c2C)c1	nt	i	nt	i	i	nt	nt
COc1ccc2[nH]c(=O)c(CNc3cc(C)ccc3C)cc2c1	i	i	i	i	i	i	nt
CCOC(=O)c1ccc(NC(=O)CSc2nc3ccccc3c(=O)n2CCNC(C)=O)cc1	nt	i	nt	i	i	nt	nt
O=C(CSc1cccc[n+]1[O-])Nc1cccc(Oc2ccccc2)c1	i	i	?	i	i	i	i
N#Cc1ccc(Oc2ccc(-c3cnc4ccccc4n3)cc2)cc1C#N	i	i	2µM	i	i	i	+
Nc1cc(C(F)(F)F)ccc1C(=O)O	nt	i	i	?	nt	i	nt
CCC(C(=O)Nc1ccc(C)c(C)c1)n1c(=O)c(C(F)(F)F)nc2ccccc21 (stereo not drawn)	nt	i	nt	i	i	nt	nt
CCCNC(=O)c1ccc(Cn2c(=S)[nH]c3c([nH]c4ccc(OC)cc43)c2=O)cc1	i	i	14µM	i	i	i	i
CC(=O)c1ccc(N(C(=O)Cn2nnc3ccccc32)C(C(=O)NCc2ccccc2)c2ccccn2)cc1 (stereo not drawn)	i	i	18µM	?	i	i	i
C/C=C/c1ccc(OCCCNC(C)CC)c(OC)c1 (stereo not drawn)	i	i	22.4µM	i	i	i	i
CC(=O)Nc1ccc(NC(=O)Cc2ccc(-c3ccccc3)cc2)cc1	i	i	i	i	i	i	nt
Cc1ccc(NC(=S)/N=C(\N)Nc2nc(C)c3ccccc3n2)cc1C	i	i	10µM	i	i	i	+
CCCCCCCCCCCCCCCCCCNC(=O)OC1CCN(C(=O)OC[C@H](COC(=O)N(Cc2cccc[n+]2CC)C(=O)c2ccccc2OC)OC)CC1	nt	nt	nt	nt	i	nt	nt
Cc1cc(C)nc(N/N=C/C=C/c2ccccc2)n1	i	i	i	i	i	i	nt
O=C(NC(=S)Nc1ccccn1)c1ccco1	i	i	3.2µM	?	i	i	i
O=C(CCS(=O)(=O)c1nc(-c2ccc3c(c2)OCO3)cc(C(F)(F)F)n1)Nc1ccc(F)c(Cl)c1	nt	i	nt	i	i	nt	nt
Cc1ccc(CN2c3ccccc3-c3nc(SCC(=O)Nc4c(C)cc(C)cc4C)ncc3S2(=O)=O)cc1	nt	i	nt	i	i	nt	nt
CCCC(C(=O)O)N1C(=O)/C(=C/c2cccn2C)SC1=S (stereo not drawn)	i	i	?	i	i	i	i
COc1ccc(/C=N/N=C2/NC(=O)CC(C(=O)O)S2)cc1 (stereo not drawn)	i	i	i	?	i	i	nt
SMILES	RE007 growth inh	Sm TGR block	SARS PLpro yeast-1	AmpC inh detg	Tb PYK inh	AmpC no deterg	SARS PLpro yeast-2
O=C(CCN1CCN(C(c2ccccc2)c2ccccc2)CC1)N/N=C/c1ccc(O)cc1	i	i	i	i	i	i	nt
CCCCNc1cc(C)nc(N2CCOCC2)n1	i	i	?	i	i	i	i
O=C(CSc1nc2ccccc2c(=O)n1CCCN1CCOCC1)Nc1ccccc1OC(F)F	i	nt	2.82µM	nt	i	i	i
COc1ccccc1NC(c1cccnc1)c1ccc2cccnc2c1O (stereo not drawn)	i	i	4.5µM	?	i	i	?
COc1cccc(C(Nc2ccccn2)c2oc(CO)cc(=O)c2O)c1 (stereo not drawn)	i	3.2µM	11µM	i	i	i	i
COc1cccc(C(=O)NC(=S)Nc2ccccc2N2CCOCC2)c1	i	i	i	i	i	i	nt
CCCCOc1ccc(C(=O)NCCS(=O)(=O)N2CCN(c3ccccc3OC)CC2)cc1	nt	i	nt	i	i	nt	nt
Cc1csc(N/N=C/c2ccc(O)c([N+](=O)[O-])c2)n1	i	10µM	10µM	i	i	i	+
CCOC(=O)c1[nH]c2ccc(Cl)cc2c1NC(=O)c1nonc1C	i	i	?	i	i	i	+
Cc1ccc2c(c1)c(=O)c(S(=O)(=O)c1ccc(F)cc1)cn2CC(=O)Nc1ccc2c(c1)OCO2	nt	i	nt	i	i	nt	nt
COc1ccc(C2OC(=O)c3ccccc3S2)cc1 (stereo not drawn)	i	i	?	?	i	i	i
COc1cccc(-c2ccc3ncnc(NCc4cccs4)c3c2)c1	nt	i	7.08µM!	?	i	?	i
COC(=O)c1sc(N2C(=O)c3oc4ccc(C)cc4c(=O)c3C2c2ccc(OC)cc2)nc1C (stereo not drawn)	nt	i	nt	i	i	nt	nt
Cc1onc(-c2ccccc2)c1C(N)=O	i	i	i	i	i	i	nt
Cc1sc2ncnc(N/N=C/c3ccccc3O)c2c1C	i	i	1.1µM	?	i	i	?
Cc1ccnc(NC(=S)NC(=O)c2ccco2)c1	i	i	i	i	i	i	nt
COc1ccc(Cl)cc1NC(=O)C(C)N1Cc2ccccc2C1=O (stereo not drawn)	nt	i	nt	i	i	nt	nt
CCCCOc1ccc(C(=O)NCC(=O)NC2CC2)cc1	i	i	11µM	i	i	i	i
CCCCOc1ccc(C(=O)NCC(=O)NCCOc2ccc(C)cc2)cc1	i	i	i[6.58 µM]	i	i	i	nt
CC(C)(C)OC(=O)C[C@H]1C/C=C\C[C@@H](CC(=O)N[C@@H](CO)Cc2ccccc2)C(=O)NC[C@H](c2ccccc2)OC1=O	i	nt	3.55µM	nt	i	i	i
Cc1cccc(OCCNc2cc(N3CCN(CCO)CC3)ccc2[N+](=O)[O-])c1	i	i	13µM	i	i	i	i
Cc1ccc(NC(=O)C(=O)NCC(c2cccnc2)N2CCN(c3ccccc3F)CC2)cc1Cl (stereo not drawn)	nt	i	nt	i	i	nt	nt
Cc1cccc2sc(NNC(=O)c3ccc(S(=O)(=O)N4CC(C)CC(C)C4)cc3)nc12 (stereo not drawn)	i	i	4µM	i	i	i	+
O=C(Cc1ccc(S(=O)(=O)N2CCOCC2)s1)Nc1ccccc1Br	i	i	i	i	i	i	nt
CNC[C@@H]1Oc2ccc(NC(=O)Nc3c(C)noc3C)cc2CC(=O)N([C@H](C)CO)C[C@H]1C	i	nt	11.2µM	nt	i	i	i
COc1ccc(C)cc1S(=O)(=O)Nc1ccc(F)cc1	i	i	?	i	i	i	i
